eIF4H FP inh – human eIF4H binding inhibitors, primary screen, translation initiation inhibitor project, biochemical, uHTS, fluorescence polarization; Eukaryotic translation initiation factor 4H (Homo sapiens), Q15056; eIF4H fluorescence polarization binding assay; inhibition, % at 35 µM; hit rate 0.94% among 290,000; AID 2012, 2009;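 also: calls also rest on retests at 20 µM and on dose response follow-up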
PERK inh – block of dimerizer-induced PERK translation repression, primary screen, PERK inhibitor project, CHO PERK-DD cells, SEAP luminescence, HTS; CHO PERK-DD fusion, SEAP luminescence translation reporter; inhibition, % at 5.6 µM; hit rate 0.17% among 220,000; AID 1416, 2008;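 active = inhibition above the mean inhibition of all tested compounds plus 3 SD, set separately per screening campaign, cut at about 2.9% in these data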;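 also: PERK kinase domain activated by AP20187 dimerizer at 100 nM; 0% = DMSO with dimerizer and 100% = rapamycin at 8.4 µM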
Target sequence (Q9NZJ5 whole entry, looked up, the tested form may be a part): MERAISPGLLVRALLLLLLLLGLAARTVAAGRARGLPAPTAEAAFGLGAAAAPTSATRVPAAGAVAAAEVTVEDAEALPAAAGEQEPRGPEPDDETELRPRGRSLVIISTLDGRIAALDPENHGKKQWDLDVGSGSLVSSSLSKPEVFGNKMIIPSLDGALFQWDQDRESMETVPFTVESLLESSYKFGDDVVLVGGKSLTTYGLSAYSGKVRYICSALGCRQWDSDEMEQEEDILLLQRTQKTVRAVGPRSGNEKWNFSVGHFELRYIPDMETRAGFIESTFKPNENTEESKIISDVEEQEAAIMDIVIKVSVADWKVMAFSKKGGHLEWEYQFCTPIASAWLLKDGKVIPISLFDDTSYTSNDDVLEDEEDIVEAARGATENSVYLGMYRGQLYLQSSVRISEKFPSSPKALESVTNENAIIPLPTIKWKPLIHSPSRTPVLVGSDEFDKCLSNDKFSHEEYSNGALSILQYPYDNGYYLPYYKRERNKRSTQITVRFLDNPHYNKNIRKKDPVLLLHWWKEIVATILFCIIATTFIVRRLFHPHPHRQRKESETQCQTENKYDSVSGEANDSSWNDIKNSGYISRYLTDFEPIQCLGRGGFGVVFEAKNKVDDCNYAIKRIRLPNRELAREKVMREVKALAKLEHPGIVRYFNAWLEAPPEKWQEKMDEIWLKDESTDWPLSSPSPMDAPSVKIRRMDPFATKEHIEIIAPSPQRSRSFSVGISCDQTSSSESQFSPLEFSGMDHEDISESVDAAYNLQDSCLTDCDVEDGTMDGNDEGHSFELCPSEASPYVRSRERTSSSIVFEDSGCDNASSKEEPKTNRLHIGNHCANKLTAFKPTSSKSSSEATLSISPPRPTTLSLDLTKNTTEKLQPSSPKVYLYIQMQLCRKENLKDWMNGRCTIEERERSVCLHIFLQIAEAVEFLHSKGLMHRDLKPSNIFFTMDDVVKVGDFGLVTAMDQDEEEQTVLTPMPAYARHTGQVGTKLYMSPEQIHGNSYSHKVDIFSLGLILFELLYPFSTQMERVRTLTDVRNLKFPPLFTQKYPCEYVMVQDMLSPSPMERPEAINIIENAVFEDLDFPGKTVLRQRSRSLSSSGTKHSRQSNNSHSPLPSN
eIF4E-4G inh – eIF4E–eIF4G protein interaction inhibitors, primary screen, biochemical, uHTS, TR-FRET, eIF4GI fragment; Eukaryotic translation initiation factor 4E (Mus musculus) + Eukaryotic translation …; TR-FRET eIF4E-eIF4GI(517-606) binding, 2 h; inhibition, % at 21.7 µM; hit rate 0.37% among 220,000;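 active = inhibition above about 30%, limit read from the data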;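 also: 0% = full FRET control wells and 100% = background wells lacking eIF4GI fragment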
MLLE-PAM2 inh – inhibitors of PABP1 MLLE–PAM2 peptide binding, primary screen, biochemical, fluorescence polarization, FITC-PAM2, GST-MLLE; Polyadenylate-binding protein 1 (Homo sapiens), P11940; inhibition, % at 20 µM; hit rate 0.36% among 360,000; AID 588489, 2011; in the data active = inhibition above about 35%, passing the limit was not always enough;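 also: plate controls were DMSO wells with GST-MLLE for no effect and wells lacking GST-MLLE protein for full effect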
PABP polyA inh – PABP poly(A) RNA binding inhibitors, primary screen, biochemical, fluorescence polarization, uHTS | AID 2014, 2009 | inhibition, % at 35 µM | hit rate 1% among 290,000;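 also: calls also rest on retests at 20 µM and on dose response follow-up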
Starred values were filed as active, the others as inactive; ? = inconclusive; · = no result shown; + = active, no number; [ ] = remark or other dose. Hits are enriched below; roughly 1.6% of the tested compounds scored in any of these assays. Unless noted, no rule for the calls is given here.

SMILES | eIF4H FP inh | PERK inh | eIF4E-4G inh | MLLE-PAM2 inh | PABP polyA inh
CCOc1ccc(CCNC(=O)COC(=O)c2cc(S(=O)(=O)N3CCOCC3)ccc2F)cc1OCC | 5 | · | · | -22 | 9
Fc1ccc(C2CCCN2Cc2nc(Cc3ccccc3)no2)cc1 (stereo unspecified) | -4 | 1 | 60* | 8 | -2
O=c1c2c([N+](=O)[O-])cc([N+](=O)[O-])cc2nc2ccccn12 | 82* | · | · | -4 | 57*
CCCCN1C(=O)Cc2c1nc(N)c1c(N)nc(N(CCC)CCC)c(C#N)c21 | 10 | 1 | 5 | 14 | 13
CCOc1cccc(OCCCCn2ccnc2)c1 | -8 | 0 | 36* | 1 | 7
O=C(O)c1ccc(NCc2nc3ccccc3n2Cc2ccccc2F)cc1 | -8 | 0 | -2 | -4 | -8
C/C=C/c1ccc(OCCCNCC(C)O)c(OC)c1 (stereo unspecified) | -3 | -1 | -13 | 12 | -14
COc1ccc(C(=O)Cn2nnc(-c3ccccc3NC(=O)C3CCCCC3)n2)cc1 | 23 | 0 | -8 | -40 | 62*
O=C(c1ccco1)N1CCN(CCCCN2C(=O)c3ccccc3C2=O)CC1 | 12 | 0 | 7 | 3 | 7
O=C(CN1C(=O)c2cccc3cccc(c23)C1=O)N1CCN(Cc2ccc3c(c2)OCO3)CC1 | 4 | 0 | -12 | 11 | 8
CC1CC(C)CN(S(=O)(=O)c2cc3c4c(c2)C(C)C(=O)N4CCC3)C1 (stereo unspecified) | · | · | · | -3 | ·
C/C(=N\NC(=O)c1ccc(C)cc1C)c1ccc(-n2ccnc2)cc1 | -15 | 0 | 1 | -2 | -9
Clc1cccc(C2Nc3cccc4cccc(c34)N2)c1 | 53* | · | · | 9 | 40*
COc1ccc(CN2C(=O)Cc3c2nc(N)c2c(N)nc(N4CCCCC4)c(C#N)c32)cc1 | ? | 0 | -1 | · | -10
Cc1ccc(S(=O)(=O)N2CCOCC2)cc1C(=O)N1CCOCC1 | -15 | 0 | -4 | 13 | -6
C=CCNC(=O)Nc1ccc(F)cc1F | 4 | 3.4* | 1 | -2 | 5
Nc1c(-c2ccccc2)sc2ccc3ccccc3[n+]12 | -18 | · | · | 39* | -4
O=C1NN(c2ccc(F)cc2)C(=O)/C1=C\c1cnn(-c2ccccc2)c1 | 5 | 1 | 7 | · | -1
Cn1nnnc1SCc1nc2scc(-c3ccc(Cl)cc3)c2c(=O)[nH]1 | 59* | 0 | 0 | -90 | 51*
S=C(NCc1ccccc1)N1CCn2cccc2C1c1ccncc1 (stereo unspecified) | 7 | 1 | -1 | -3 | 6
CCCc1nc2c(C)cc(Br)cn2c1Cc1ccccc1 | · | · | · | 7 | ·
O=C(CSc1nccn(-c2ccc(Br)cc2)c1=O)NC1CCCC1 | · | · | · | 45* | ·
Cc1cc(C)c(NC(=O)CN(C)C(=O)CCC(=O)c2ccc(C)s2)c(C)c1 | · | · | · | -10 | ·
COC(=O)c1ccc(NC(=O)CN(C)S(=O)(=O)c2ccc(OC)c(C)c2)cc1 | 3 | -1 | -3 | 15 | 8
COc1ccc(N2Cc3cccc(C(=O)O)c3C2=O)cc1 | 93* | 1 | 11 | -4 | 68*
SMILES | eIF4H FP inh | PERK inh | eIF4E-4G inh | MLLE-PAM2 inh | PABP polyA inh
Oc1ccc(/C=N/N=C(c2ccccc2)c2ccccc2)c(O)c1O | 85* | 1 | 33*[fluorescence artefact?] | 6 | +
Cc1ccc(NC(=O)CSc2ccc(-c3ccco3)nn2)cc1 | 25 | 0 | 8 | 26 | -4
COc1ccccc1Nc1nc(N)nc(CN2CCCCC2)n1 | 2.7* | 0 | 2 | -10 | 89*
Cc1nc2ccccc2c(=O)n1/N=C/c1c(O)ccc2oc3c(c12)CCCC3 | 22* | 1 | -12 | -4 | 63*
C=CCNC(=S)NCc1ccc(CNC(=S)NCC=C)cc1 | -5 | 0 | -4 | -2 | -5
Nc1nnc(SCC(=O)OCc2ccccc2)s1 | 12 | 1 | -7 | -18 | 8
Cc1c(C(=O)NCc2ccc3c(c2)cc(C)n3C)cccc1[N+](=O)[O-] | 19 | -1 | -5 | 48* | 0
O=[N+]([O-])c1ccccc1CNc1ccc(F)c(Cl)c1 | 74 | 1 | -2 | -3 | +
COc1ccc(CCNC(=O)COc2ccc(S(=O)(=O)NC(C)C)cc2)cc1OC | -2 | 0 | 0 | 14 | -3
c1ccc(-n2nnc3cnccc32)cc1 | -11 | 0 | 31* | 5 | 2
CCOC(=O)c1ccc2nc(C)c(CC)c(Cl)c2c1 | 1 | 0 | 2 | 8 | -2
Cc1ccc(SC(=O)c2c(C)noc2-c2cc(C)on2)cc1 | -6 | 0 | 1 | 41* | 3
Cn1sccc1=O | · | · | · | 37* | ·
CC(NC(=O)c1cccs1)C(S)c1ccccc1 (stereo unspecified) | -11 | · | · | 43* | 12
COc1ccccc1CN1CCN(C(=O)c2ccncc2)CC1 | 0 | 0 | 63* | 2 | 14
O=C1CCCCC1Oc1ccc2ccc(=O)oc2c1 (stereo unspecified) | -2 | · | · | -6 | 5
CSc1nc(N(C)CCO)c2sc3nc(-c4ccco4)c4c(c3c2n1)CCC4 | 79* | 2 | 26 | 9 | 67*
O=C(CSCc1ccccc1)NC1CCSC1=O (stereo unspecified) | -1 | 1 | -4 | 31 | 11
O=C(O)c1cn(CCOc2ccccc2Cl)c2ccccc12 | 12 | 1 | -6 | 8 | -1
Cc1csc2c(=O)sc(NC(=O)c3ccco3)nc12 | 0 | 0 | -28 | 32 | 5
CC1CCCCN1C(=S)NC(=O)c1cccs1 (stereo unspecified) | 7 | 1 | 92* | 20 | 1
O=C(CN1C(=O)/C(=C2\SC(=S)N(CCS(=O)(=O)O)C2=O)c2ccccc21)Nc1cccc(Br)c1 | 93* | · | · | 15 | 53*
CC(Cc1ccccc1)NC(=S)CN1CCCC1=S (stereo unspecified) | 53* | 1 | -4 | 24 | -3
O=C(NC(=S)Nc1ccc(S(=O)(=O)N2CCCCCC2)cc1)c1cccs1 | -2 | 0 | 3 | 28 | 2
